Activity calls are given as the source filed them. No rule for the calls is given here.

In general, inhibition refers to the percentage by which the read-out fell short of the control.

In this experiment the target is Pantothenate synthetase (Mycobacterium tuberculosis (strain ATCC 25618 / H37Rv)) (UniProt P9WIL5). Nature of the experiment: Coupled enzyme confirmation of inhibitors against recombinant Mtb PanC (AID 375).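 Also: 0% = full reaction with vehicle and 100% = no enzyme background.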 The settings on record: coupled enzyme assay; at 10 µM, stronger effect = higher value.
Chain of Pantothenate synthetase (Mycobacterium tuberculosis (strain ATCC 25618 / H37Rv)) (P9WIL5 whole entry, looked up): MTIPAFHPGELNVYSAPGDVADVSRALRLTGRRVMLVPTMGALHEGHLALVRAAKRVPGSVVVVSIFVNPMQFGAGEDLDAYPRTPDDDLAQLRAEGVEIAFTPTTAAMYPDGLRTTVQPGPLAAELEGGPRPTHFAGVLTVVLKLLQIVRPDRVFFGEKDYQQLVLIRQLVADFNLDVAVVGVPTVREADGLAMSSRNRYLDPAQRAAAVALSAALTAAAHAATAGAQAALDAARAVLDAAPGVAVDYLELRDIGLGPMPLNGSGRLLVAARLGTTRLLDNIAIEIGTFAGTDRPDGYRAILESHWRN
Turning to `O=C(Oc1cccc2cccnc12)c1cccc(-n2cnnn2)c1`, the inhibition was 0% (inactive).
For `O=C(Nc1cccc(NC(=O)c2cccnc2)c1)c1cccnc1`, the inhibition is 1% (inactive).
Regarding `Cc1nc(N2CCOCC2)[nH]c(=O)c1CCC(C)C`, the inhibition was 8% (inactive).
To `COc1ccc([C@@H]2Sc3ccccc3N(CCN(C)C)C(=O)[C@@H]2OC(C)=O)cc1` belongs 2% (inactive); to `CC(Sc1nnnn1-c1ccccc1)C(=O)Nc1ccc(Cl)cn1` (stereo not given), 2% (inactive); to `Cc1nnc2c3ccccc3c(-c3ccccc3)nn12`, 0% (inactive).
As for `Cc1ccc(-c2nnc(SCC(=O)N3CC(C)CC(C)C3)o2)cc1C` (stereo not given), the inhibition was 0% (inactive).
On to `CC(C)c1nnc(SCC(=O)NCc2ccco2)n1C`, for which the inhibition is 0% (inactive).
Turning to `O=C(NCC1COCCO1)C1CCN(S(=O)(=O)c2ccccc2)CC1` (stereo not given), the inhibition was 3% (inactive).
As for `COc1ccc(C(=O)Nc2ccc(S(=O)(=O)NC(C)=O)cc2)cc1`, the inhibition was 0% (inactive).
Consider `Cc1nc(SCCC(=O)O)c2ccccc2n1`, for which the inhibition was 6% (inactive).
To `CCCn1c(SCC(=O)Nc2cc(C)on2)nc2c1c(=O)n(C)c(=O)n2C` belongs 0% (inactive); to `CCCCOc1ccc(NC(=O)Cn2c(=O)ccc3c(C)cc(C)nc32)cc1`, 3% (inactive).
To `CCOCCCNC(=O)C(NC(=O)c1ccccn1)c1ccc(C)cc1` (stereo not given) belongs 0% (inactive); to `COCCCNC(=O)C(Cc1ccccc1)NS(=O)(=O)c1ccc2c(c1)c(=O)n(C)c(=O)n2C` (stereo not given), 0% (inactive).
On to `COc1ccc(-c2nc(C)c(C(C)=O)n2O)cc1OC`, for which the inhibition was 0% (inactive).
On to `O=C1c2oc3ccccc3c(=O)c2C(c2ccccn2)N1Cc1ccccc1` (stereo not given), for which the inhibition is 13% (inactive).
To `S=c1[nH]nc(Cc2ccccc2)n1-c1ccccc1` belongs 1% (inactive).
`CCCN(Cc1cc2cc(C)ccc2[nH]c1=O)C(=O)c1cccc(OC)c1`: the inhibition was 0% (inactive).
As to `COc1ccccc1C1/C(=C(\O)c2c(C)nc3c(C)cccn23)C(=O)C(=O)N1CCCN(C)C` (stereo not given), the inhibition is 0% (inactive).
As for `CN1CCC(NC(=O)c2cccs2)CC1`, the inhibition is 2% (inactive).
`COc1ccc(C(=O)OCC(=O)NCc2ccco2)cc1OC`: the inhibition was 0% (inactive).
Regarding `COc1ccc(N2CCN(C(=O)C(C)(C)Oc3ccc(Cl)cc3)CC2)cc1`, the inhibition was 0% (inactive).
Turning to `Cc1cc(C)nc(N2CCC(C(=O)Nc3ccc(Oc4ccccc4)cc3)CC2)n1`, the inhibition is 0% (inactive).
`Cc1ccc(O)c(C(CC(=O)N2CCCC2)c2ccccc2)c1` (stereo not given): the inhibition is 0% (inactive).
For `CCn1c(=N)n(CC(O)COc2cccc(C)c2)c2ccccc21` (stereo not given), the inhibition is 4% (inactive).
`COC(=O)c1cc(NS(=O)(=O)c2ccc3c(c2)CCC(=O)N3)cc(C(=O)OC)c1`: the inhibition was 0% (inactive).
As for `COc1cc(CO)cc(-c2cc(CO)cc(OC)c2OC)c1OC`, the inhibition was 0% (inactive).
`CCOC(=O)Cc1nnc(NC(=O)c2ccccc2OCC)s1`: the inhibition is 0% (inactive).
As to `COc1cccc(CNC(=O)CCS(=O)(=O)c2cccc3nsnc23)c1`, the inhibition is 6% (inactive).
The figure for `CCOC(=O)C(CC)n1nc(C)n2c(cc3sccc32)c1=O` (stereo not given) is 4% (inactive).
Consider `CCOc1cccc(/C(O)=C2/C(=O)C(=O)N(CCN3CCOCC3)C2c2cccnc2)c1` (stereo not given), for which the inhibition is 0% (inactive).
Consider `CCOC(=O)c1sc(C)c2c(=O)n(CC)nnc12`, for which the inhibition is 0% (inactive).
Take `CCOc1ccccc1OCCn1nnc2ccccc21`: the inhibition is 4% (inactive).
As for `O=C(COc1ccccc1)NCCSCc1ccco1`, the inhibition is 0% (inactive).
With `Cc1cccn2c(=O)c3cc(C(=O)NC4CCCC4)c(=N)n(C4CCCC4)c3nc12`, the inhibition is 0% (inactive).
In the case of `COc1ccc(Br)cc1S(=O)(=O)N1CCOCC1`, the inhibition was 0% (inactive).
Consider `CC(=O)c1ccc(NS(=O)(=O)c2ccccc2)cc1`, for which the inhibition is 0% (inactive).
With `CCC1CCCCN1C(=O)CSc1nnc(-c2ccc(OC)cc2)o1` (stereo not given), the inhibition was 0% (inactive).
Take `COc1cccc(C2CC(c3c(Cl)cccc3Cl)n3nc(N)nc3N2)c1` (stereo not given): the inhibition was 0% (inactive).

The values above are taken from PubChem BioAssay.
